Measurements taken from PubChem BioAssay (EPA / NIEHS).
The source made the active and inactive calls. Rule for the calls: active = hit-call score of the fitted dose curve at least 0.9, where 1 is the maximum; inactive = score below 0.9.

test: CEETOX_H295R_ESTRONE: CeeTox H295R High-throughput Steroidogenesis Assay for Estrone (AID 2283441); settings: actives raise or lower the signal;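 note: estrone secreted into medium measured by LC-MS/MS after dansyl derivatization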;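 for AC50: human adrenal H295R cells prestimulated with forskolin for two days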
Experimental: CEETOX_H295R is a cell-based, multiplexed-readout assay that uses H295R, a human adrenal gland cell line, with measurements taken at 48 hours after chemical dosing in a 96-well plate.CEETOX_H295R_ESTRONE is one of 23 assay component(s) measured or calculated from the CEETOX_H295R assay. It is designed to make measurements of hormone induction, a form of inducible reporter, as detected with absorbance signals by HPLC-MS-MS technology.Data from the assay component CEETOX_H295R_ESTRONE was analyzed into 1 assay endpoint. This assay endpoint, CEETOX_H295R_ESTRONE, was analyzed with bidirectional fitting relative to DMSO as the negative control and baseline of activity. Using a type of inducible reporter, gain or loss-of-signal activity using HPLC-MS-MS was used to understand synthesis of Estrone in H295R cell line at 48hr of chemical exposure. To generalize the intended target to other relatable targets, this assay endpoint is annotated to the steroid hormone intended target family, where the subfamily is estrogens.
Cell culture and media preparation procedures were conducted in accordance with OECD Test No. 456 guidelines, with minor modifications. H295R cells (ATCC CRL-2128) were expanded for 5 passages and frozen in batches in liquid nitrogen. Prior to the steroidogenesis assay, H295R cells were thawed and passed at least 4 times. The maximum passage was 10. […] After seeding cells into 96-well plates at 50-60% confluency, cells were allowed to adhere overnight. Prior to chemical testing, culture medium was replaced with 175 uL medium containing 10 uM forskolin to stimulate steroidogenesis for 48 hours. Following prestimulation, forskolin medium was replaced with medium containing test chemical solubilized in DMSO (ensuring a final concentration of 0.1% DMSO). Test chemicals were incubated for 48 hours, then the medium was removed and split into 2 vials containing approximately 75uL each, and stored at -80 C prior to hormone analysis. For steroid quantification, media samples were shipped to OpAns, LLC (Durham, NC) on dry ice, and samples were thawed to room temperature prior to liquid-liquid extraction. Steroid hormones were extracted from media samples using methyl tertbutyl ether (MTBE). An extra derivatization with dansyl chloride was included for estrogen (estrone and estradiol) detection only. Steroid hormones were separated by HPLC, eluted using a reverse phase C18 gradient with electrospray positive ionization, followed by quantification by tandem mass spectrometry (MS/MS). Data were acquired on a MassHunter Workstation Acquisition version B03.01 (Agilent Technologies, Inc.) and processed using MassHunter Quantitative Analysis for QQQ. Accuracy was determined for each hormone analyte from 3 standards to determine upper and lower limits of quantification (ULOQ and LLOQ, respectively) using a 7-point standard curve. Precision and accuracy of the extraction and quantification methods were calculated as the percent relative standard deviation (%RSD) of the spiked standards and percent spiked standard recovered, respectively. The goal was to achieve 100% accuracy (i.e., recover all spiked-in standard at quantification with minimal loss during run time) and good precision (i.e., have %RSD <15% to ensure reproducibility). Test medium was removed following chemical exposure, and cell viability was evaluated in the same wells by MTT. MTT procedures were as follows: after removal of test medium, 500 uL of 0.5 mg/ml of 3-[4,5-dimethylthiazol-2-y]2,5-diphenyltetrazoliumbromide solution was added to the cells. Following a 4-hour incubation at 37 C and 5% CO2 to allow formazan-crystal formation, the MTT solution was removed and blue formazan salt crystals were solubilized using 500uL anhydrous isopropanol with shaking for 20 minutes. Absorbance was read at 570 and 650nm using a Packard Fusion microplate reader. Background correction of absorbance units was used to determine percent change relative to controls. […] […]

| Compound | outcome | AC50 |
| --- | --- | --- |
| C(=NC1CCCCC1)=NC1CCCCC1 | inactive |  |
| C[C@]12CC[C@H](O)CC1=CC[C@@H]1[C@@H]2CC[C@]2(C)C(=O)CC[C@@H]12 | inactive |  |
| Fc1ccc(C2(Cn3cncn3)OC2c2ccccc2Cl)cc1 (configuration not stated) |  | 2.03 µM (active) |
| CCOP(=S)(OCC)SCCS(=O)(=O)CC | inactive |  |
| O=C(Nc1ccc2[nH]ccc2c1)c1cc2cc(F)ccc2n1Cc1cccc(F)c1 | inactive |  |
| CCOP(=S)(OCC)Oc1nc(Cl)c(Cl)cc1Cl | inactive |  |
| NNC(=S)NN | inactive |  |
| C=CC(=O)N(C)C | inactive |  |
| CCCCCCCCC(=O)NCc1ccc(O)c(OC)c1 | inactive |  |
| Nc1ccc(-c2ccc(N)c(Cl)c2)cc1Cl | inactive |  |
| Oc1ccc(-c2ccccc2)cc1 | inactive |  |
| CCOP(=S)(OCC)SCSP(=S)(OCC)OCC | inactive |  |
